Source: PubChem BioAssay AID1159580 (chemical genetic matrix, 2015)
Hit rate of the full screen: of about 5,500 compounds, about 2,000 (36%) were called active. Inconclusive results (about 18%) are left out. Rule as the data show it: active = normalized growth mostly below about 0.91 (no sharp cut-off); inconclusive = no clear call, values can overlap the other calls; inactive = mostly above about 0.92. The list shows a part of the results.

Assay: chemical genetic growth profiling, strain panel (AID 1159580);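 also: tested at 20 µM; growth read once vehicle control cultures reached saturation at 30 °C; 1 = growth at the plate median or of vehicle wells; lower values mean less growth of the strain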
Conditions: growth OD

Measured: normalized growth

C[C@H]1O[C@@H](O[C@H]2[C@@H](O)C[C@H](O[C@H]3[C@@H](O)C[C@H](O[C@H]4CC[C@]5(C)C6C[C@@H](O)[C@]7(C)[C@@H](C8=CC(=O)OC8)CC[C@]7(O)C6CC[C@@H]5C4)O[C@@H]3C)O[C@@H]2C)C[C@H](O)[C@@H]1O (some centres undefined)
inactive: S. cerevisiae deletion strains, locus YJR043C, strain POL32, active compounds read low 1.01 | S. cerevisiae deletion strains, locus YJR066W, strain TOR1, active compounds read low 0.966 | S. cerevisiae deletion strains, locus YKL009W, strain mrt4, active compounds read low 0.969 | S. cerevisiae deletion strains, locus YKL068W, active compounds read low 0.986 | S. cerevisiae deletion strains, locus YKL085W, strain MDH1 (second series), active compounds read low 0.991 | S. cerevisiae deletion strains, locus YKL085W, strain MDH1, active compounds read low 0.991 | S. cerevisiae deletion strains, locus YKL160W, strain elf1, active compounds read low 0.93 | S. cerevisiae deletion strains, locus YKR001C, strain vps1, active compounds read low 0.971 | S. cerevisiae deletion strains, locus YKR026C, strain gcn3, active compounds read low 1 | S. cerevisiae deletion strains, locus YKR091W, strain srl3, active compounds read low 0.984 | S. cerevisiae deletion strains, locus YLL001W, strain dnm1, active compounds read low 0.921 | S. cerevisiae deletion strains, locus YLL026W, active compounds read low 0.999 | S. cerevisiae deletion strains, locus YLL041C, strain sdh2, active compounds read low 1 | S. cerevisiae deletion strains, locus YLR027C, strain aat2, active compounds read low 1.03 | S. cerevisiae deletion strains, locus YLR039C, strain RIC1, active compounds read low 0.973 | S. cerevisiae deletion strains, locus YLR058C, strain SHM2, active compounds read low 1 | S. cerevisiae deletion strains, locus YLR102C, strain apc9, active compounds read low 0.977 | S. cerevisiae deletion strains, locus YLR113W, strain HOG1, active compounds read low 1.09 | S. cerevisiae deletion strains, locus YLR221C, strain rsa3, active compounds read low 1.01 | S. cerevisiae deletion strains, locus YLR258W, strain gsy2, active compounds read low 1.01 | S. cerevisiae deletion strains, locus YLR262C, strain YPT6 (second series), active compounds read low 0.956 | S. cerevisiae deletion strains, locus YLR262C, strain YPT6, active compounds read low 0.984 | S. cerevisiae deletion strains, locus YLR268W, strain sec22, active compounds read low 0.959 | S. cerevisiae deletion strains, locus YLR320W, strain mms22, active compounds read low 0.969 | S. cerevisiae deletion strains, locus YLR330W, strain CHS5, active compounds read low 0.983 | S. cerevisiae deletion strains, locus YLR342W, strain FKS1 (second series), active compounds read low 1.02 | S. cerevisiae deletion strains, locus YLR342W, strain FKS1, active compounds read low 0.983 | S. cerevisiae deletion strains, locus YLR357W, strain rsc2, active compounds read low 0.999 | S. cerevisiae deletion strains, locus YLR370C, strain arc18, active compounds read low 0.994 | S. cerevisiae deletion strains, locus YLR371W, strain rom2, active compounds read low 0.997 | S. cerevisiae deletion strains, locus YLR384C, strain iki3, active compounds read low 1 | S. cerevisiae deletion strains, locus YLR418C, strain cdc73, active compounds read low 1.01 | S. cerevisiae deletion strains, locus YML016C, strain PPZ1, active compounds read low 0.998 | S. cerevisiae deletion strains, locus YML032C, strain rad52, active compounds read low 0.988 | S. cerevisiae deletion strains, locus YML120C, strain ndi1, active compounds read low 0.946 | S. cerevisiae deletion strains, locus YML124C, strain tub3, active compounds read low 0.992 | S. cerevisiae deletion strains, locus YMR058W, strain fet3, active compounds read low 0.984 | S. cerevisiae deletion strains, locus YMR078C, strain ctf18, active compounds read low 0.981 | S. cerevisiae deletion strains, locus YMR125W, strain sto1, active compounds read low 0.925 | S. cerevisiae deletion strains, locus YMR129W, active compounds read low 0.996 | S. cerevisiae deletion strains, locus YMR205C, strain PFK2, active compounds read low 0.942 | S. cerevisiae deletion strains, locus YMR223W, strain ubp8, active compounds read low 0.993 | S. cerevisiae deletion strains, locus YMR231W, strain pep5, active compounds read low 0.998 | S. cerevisiae deletion strains, locus YMR307W, strain GAS1, active compounds read low 1.09 | S. cerevisiae deletion strains, locus YNL067W, strain RPL9B, active compounds read low 1.03 | S. cerevisiae deletion strains, locus YNL071W, strain lat1, active compounds read low 1 | S. cerevisiae deletion strains, locus YNL128W, strain TEP1, active compounds read low 0.977 | S. cerevisiae deletion strains, locus YNL183C, strain NPR1, active compounds read low 0.985 | S. cerevisiae deletion strains, locus YNL209W, strain ssb2, active compounds read low 0.995 | S. cerevisiae deletion strains, locus YNL233W, strain BNI4, active compounds read low 1.01 | S. cerevisiae deletion strains, locus YNL248C, strain rpa49, active compounds read low 0.973 | S. cerevisiae deletion strains, locus YNL250W, strain rad50, active compounds read low 0.974 | S. cerevisiae deletion strains, locus YNL271C, strain bni1, active compounds read low 0.996 | S. cerevisiae deletion strains, locus YNL298W, strain CLA4, active compounds read low 0.986 | S. cerevisiae deletion strains, locus YNL307C, strain MCK1, active compounds read low 0.988 | S. cerevisiae deletion strains, locus YNL322C, strain KRE1 (second series), active compounds read low 0.995 | S. cerevisiae deletion strains, locus YNL322C, strain KRE1, active compounds read low 0.996 | S. cerevisiae deletion strains, locus YNR049C, strain mso1, active compounds read low 0.986 | S. cerevisiae deletion strains, locus YNR052C, strain pop2, active compounds read low 0.993 | S. cerevisiae deletion strains, locus YOL006C, strain TOP1, active compounds read low 0.959 | S. cerevisiae deletion strains, locus YOL012C, strain htz1 0.951 | S. cerevisiae deletion strains, locus YOL147C, strain pex11, active compounds read low 0.99 | S. cerevisiae deletion strains, locus YOR001W, strain rrp6, active compounds read low 1.06 | S. cerevisiae deletion strains, locus YOR061W, strain CKA2, active compounds read low 0.984 | S. cerevisiae deletion strains, locus YOR069W, strain VPS5, active compounds read low 0.992 | S. cerevisiae deletion strains, locus YOR070C, strain gyp1, active compounds read low 0.999 | S. cerevisiae deletion strains, locus YOR080W, strain dia2, active compounds read low 0.985 | S. cerevisiae deletion strains, locus YOR083W, strain WHI5, active compounds read low 0.945 | S. cerevisiae deletion strains, locus YOR106W, strain vam3, active compounds read low 0.947 | S. cerevisiae deletion strains, locus YOR136W, strain idh2, active compounds read low 0.974 | S. cerevisiae deletion strains, locus YOR144C, strain elg1, active compounds read low 0.988 | S. cerevisiae deletion strains, locus YOR184W, strain ser1, active compounds read low 0.979 | S. cerevisiae deletion strains, locus YOR231W, strain MKK1, active compounds read low 1.04 | S. cerevisiae deletion strains, locus YOR265W, strain rbl2, active compounds read low 0.993 | S. cerevisiae deletion strains, locus YOR270C, strain vph1, active compounds read low 0.92 | S. cerevisiae deletion strains, locus YOR290C, strain snf2, active compounds read low 0.973 | S. cerevisiae deletion strains, locus YOR316C, strain cot1, active compounds read low 0.983 | S. cerevisiae deletion strains, locus YPL051W, strain arl3, active compounds read low 1 | S. cerevisiae deletion strains, locus YPL078C, strain atp4, active compounds read low 0.932 | S. cerevisiae deletion strains, locus YPL106C, strain sse1, active compounds read low 1 | S. cerevisiae deletion strains, locus YPL240C, strain hsp82, active compounds read low 0.99 | S. cerevisiae deletion strains, locus YPL241C, strain CIN2, active compounds read low 0.998 | S. cerevisiae deletion strains, locus YPL256C, strain CLN2, active compounds read low 1.04 | S. cerevisiae deletion strains, locus YPR119W, strain clb2, active compounds read low 1 | S. cerevisiae deletion strains, locus YPR141C, strain kar3, active compounds read low 0.984 | S. cerevisiae deletion strains, locus YPR163C, strain tif3, active compounds read low 0.977 | S. cerevisiae deletion strains, locus YPR167C, strain met16, active compounds read low 0.977 | S. cerevisiae deletion strains, strain wtn01, active compounds read low 0.997 | S. cerevisiae strains, strain wild type, active compounds read low 1
